Records with an inconclusive call do not appear. Activity calls are given as the source filed them. Calls come from the whole dose curve; as a rule, active = well fitted curve in the direction sought with a large enough effect; inconclusive = small, poorly fitted or top-dose-only effect, or another doubt; inactive = no such curve, though single readings can be large; an effect the other way counts as inactive or inconclusive.
Key:
[1] = Quantitative High-Throughput drug screen in 47 multiple myeloma cell lines against the NCATS MIPE library collection: AMO1_DSMZ cell viability assay (AID 1918927; note: nearly all actives have a fitted effect of over 30% in size)
Procedure, shortened: (§1)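 Viability readout: CellTiter-Glo luminescence following 5 min room-temperature incubation with reagent. Prior exposure: 48 h, 37C, humidified 5% CO2, 500 cells per well.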

[2] = Quantitative High-Throughput drug screen in 47 multiple myeloma cell lines against the NCATS MIPE library collection: ARP1_JJKsccF8 cell viability assay (AID 1918928; note: nearly all actives have a fitted effect of over 40% in size)
Procedure, shortened: (§2)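 Here, 48 h treatment with MIPE 4.0 agents at 37 °C preceded an ATP luminescence read. Plating density was 500 cells per well.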

[3] = Quantitative High-Throughput drug screen in 47 multiple myeloma cell lines against the NCATS MIPE library collection: ARD_JJKsccE7 cell viability assay (AID 1918929)
Procedure, shortened: as §1

[4] = Quantitative High-Throughput drug screen in 47 multiple myeloma cell lines against the NCATS MIPE library collection: Karpas620_DSMZ cell viability assay (AID 1918959); note: nearly all actives have a fitted effect of over 30% in size
Procedure, shortened: (§3)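 Myeloma cell lines, 500 cells per well, exposed to MIPE 4.0 library compounds for 48 h at 37C, 5% CO2. Viability from ATP by CellTiter-Glo luminescence; normalised to DMSO (100%) and media-only (0%) wells.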

[5] = Quantitative High-Throughput drug screen in 47 multiple myeloma cell lines against the NCATS MIPE library collection: KMM1_JCRB cell viability assay (AID 1918960); note: nearly all actives have a fitted effect of over 30% in size;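 for viability (% of DMSO): 100% = DMSO-treated cells and 0% = medium-only wells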
Procedure, shortened: as §2

[6] = Quantitative High-Throughput drug screen in 47 multiple myeloma cell lines against the NCATS MIPE library collection: INA6_PLB cell viability assay (AID 1918965; note: nearly all actives have a fitted effect of over 55% in size)
Procedure, shortened: as §3

[7] = Quantitative High-Throughput drug screen in 47 multiple myeloma cell lines against the NCATS MIPE library collection: H1112_PLB cell viability assay (AID 1918967; note: nearly all actives have a fitted effect of over 30% in size)
Procedure, shortened: as §1

[8] = Quantitative High-Throughput drug screen in 47 multiple myeloma cell lines against the NCATS MIPE library collection: Karpas25_ECACC cell viability assay (AID 1918968; note: nearly all actives have a fitted effect of over 35% in size)
Procedure, shortened: as §1

[9] = Quantitative High-Throughput drug screen in 47 multiple myeloma cell lines against the NCATS MIPE library collection: KMS27_JCRB cell viability assay (AID 1918970); note: nearly all actives have a fitted effect of over 30% in size
Procedure, shortened: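 Myeloma cells (500 per well) were exposed to MIPE 4.0 compounds for 48 h at 37 °C, 5% CO2; viability was read as ATP luminescence with CellTiter-Glo, normalized to DMSO-only (100%) and media-only (0%) wells.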

[10] = Quantitative High-Throughput drug screen in 47 multiple myeloma cell lines against the NCATS MIPE library collection: KMS12BM_JCRB cell viability assay (AID 1918971); note: nearly all actives have a fitted effect of over 35% in size
Procedure, shortened: (§4)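 Luminescent ATP measurement with CellTiter-Glo gives viability, scaled between DMSO-only wells (100%) and media-only wells (0%). Cells, 500 per well, faced library compounds for 48 hours at 37C.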

[11] = Quantitative High-Throughput drug screen in 47 multiple myeloma cell lines against the NCATS MIPE library collection: KMS12PE_JCRB cell viability assay (AID 1918972); note: nearly all actives have a fitted effect of over 30% in size
Procedure, shortened: as §3

[12] = Quantitative High-Throughput drug screen in 47 multiple myeloma cell lines against the NCATS MIPE library collection: KMS20_JCRB cell viability assay (AID 1918973); note: nearly all actives have a fitted effect of over 45% in size
Procedure, shortened: as §1

[13] = Quantitative High-Throughput drug screen in 47 multiple myeloma cell lines against the NCATS MIPE library collection: MMM1_PLB cell viability assay (AID 1918976); note: nearly all actives have a fitted effect of over 35% in size
Procedure, shortened: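 500 cells/well per myeloma line exposed to pinned MIPE 4.0 compounds for 48 h at 37 °C, 5% CO2. Viability read as ATP by CellTiter-Glo luminescence, normalised to DMSO-only (100%) and media-only (0%) wells.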

[14] = Quantitative High-Throughput drug screen in 47 multiple myeloma cell lines against the NCATS MIPE library collection: KHM11_PLB cell viability assay (AID 1918962); note: nearly all actives have a fitted effect of over 35% in size
Procedure, shortened: as §3

[15] = Quantitative High-Throughput drug screen in 47 multiple myeloma cell lines against the NCATS MIPE library collection: JIM3_ECACC cell viability assay (AID 1918963; note: nearly all actives have a fitted effect of over 35% in size)
Procedure, shortened: as §3

[16] = Quantitative High-Throughput drug screen in 47 multiple myeloma cell lines against the NCATS MIPE library collection: JIM1_ECACC cell viability assay (AID 1918964)
Procedure, shortened: as §1

[17] = Quantitative High-Throughput drug screen in 47 multiple myeloma cell lines against the NCATS MIPE library collection: KMS26_JCRB cell viability assay (AID 1918975); note: nearly all actives have a fitted effect of over 45% in size
Procedure, shortened: as §4

[18] = Quantitative High-Throughput drug screen in 47 multiple myeloma cell lines against the NCATS MIPE library collection: JJN3_DSMZ cell viability assay (AID 1918966; note: nearly all actives have a fitted effect of over 50% in size)
Procedure, shortened: as §1

[19] = Quantitative High-Throughput drug screen in 47 multiple myeloma cell lines against the NCATS MIPE library collection: Karpas417_ECACC cell viability assay (AID 1918961); settings: Karpas417 myeloma viability, CellTiter-Glo ATP luminescence, 48 h; viability (% of DMSO): at 45.8 µM (top of the series)
Procedure, shortened: as §3

[20] = Quantitative High-Throughput drug screen in 47 multiple myeloma cell lines against the NCATS MIPE library collection: KMS21BM_JCRB cell viability assay (AID 1918974); settings: ATP luminescence, 48 h; viability: at 45.8 µM (top of the series)
Procedure, shortened: as §1
Potency is the fitted concentration of half-maximal effect.

C#CC1(O)CCC2C3CCC4=CC(=O)CCC4(C)C3CCC21C (stereo not drawn)
inactive: Potency [1] | Potency [2] | Potency [3] | Potency [4] | Potency [5] | Potency [6] | Potency [7] | Potency [8] | Potency [9] | Potency [11] | Potency [12]
active: Potency [10] 4.18 µM | Potency [13] 9.35 µM

CC(N[C@H]1C[C@H]1c1ccccc1)c1ccc2c(c1)OCCO2 (stereo partly drawn)
inactive: Potency [1] | Potency [4] | Potency [5] | Potency [14] | Potency [15] | Potency [16] | Potency [6] | Potency [7] | Potency [11]
active: Potency [2] 8.33 µM | Potency [10] 1.87 µM | Potency [12] 0.001 µM | Potency [17] 5.26 µM

COc1ccc2c(c[n+](C)c3c4cc5c(cc4ccc23)OCO5)c1OC
active: Potency [1] 6.62 µM | Potency [2] 2.96 µM | Potency [4] 5.9 µM | Potency [5] 5.9 µM | Potency [14] 6.62 µM | Potency [15] 7.43 µM | Potency [16] 4.18 µM | Potency [6] 8.33 µM | Potency [18] 2.64 µM | Potency [7] 7.43 µM | Potency [11] 4.69 µM | Potency [17] 3.72 µM | Potency [13] 6.62 µM

CC(C)N[C@@H]1CCn2c(=O)[nH]c3cccc(c32)[C@@H]1O
active: Potency [1] 5.9 µM | Potency [2] 11.8 µM | Potency [4] 5.26 µM | Potency [5] 0.743 µM | Potency [19] 1.05 µM | Potency [18] 9.35 µM | Potency [7] 7.43 µM | Potency [9] 833 nM | Potency [11] 6.62 µM | Potency [12] 10.5 µM | Potency [20] 0.833 µM | Potency [17] 26.4 µM | Potency [13] 18.7 µM

Cc1c(C(=O)Nc2cccc(C(F)(F)F)c2)cc(-c2ccccc2)n1CCCN1CCOCC1
active: Potency [1] 8.33 µM | Potency [2] 20.9 µM | Potency [3] 5.9 µM | Potency [4] 16.6 µM | Potency [5] 14.8 µM | Potency [19] 7.43 µM | Potency [16] 6.62 µM | Potency [6] 16.6 µM | Potency [18] 16.6 µM | Potency [7] 3.72 µM | Potency [8] 11.8 µM | Potency [10] 13.2 µM | Potency [11] 10.5 µM | Potency [12] 16.6 µM | Potency [20] 18.7 µM | Potency [17] 11.8 µM | Potency [13] 20.9 µM

O=C(Oc1ccc([N+](=O)[O-])cc1)N1CCN(Cc2cccc(Oc3ccccc3)c2)CC1
inactive: Potency [1] | Potency [2]

COc1cccc2c1[C@]13CCN(CC4CC4)[C@H](C2)[C@]1(OC)CCC(=O)C3
active: viability (% of DMSO) [19] 89.4%
inactive: Potency [1] | Potency [2] | Potency [3] | Potency [4] | Potency [5] | Potency [14] | Potency [6] | Potency [7] | Potency [9] | Potency [10] | Potency [11] | Potency [17]

C[C@@H]1CC[C@@]2(OC1)O[C@H]1C[C@H]3[C@@H]4CC=C5C[C@@H](O[C@@H]6O[C@H](CO)[C@@H](O[C@@H]7O[C@@H](C)[C@H](O)[C@@H](O)[C@@H]7O)[C@H](O)[C@@H]6O[C@@H]6O[C@@H](C)[C@H](O)[C@@H](O)[C@@H]6O)CC[C@]5(C)[C@@H]4CC[C@]3(C)[C@@H]1[C@H]2C
active: Potency [1] 2.64 µM | Potency [2] 3.32 µM | Potency [4] 2.96 µM | Potency [5] 2.64 µM | Potency [19] 1.05 µM | Potency [15] 3.72 µM | Potency [16] 2.35 µM | Potency [6] 5.26 µM | Potency [18] 2.35 µM | Potency [7] 4.69 µM | Potency [8] 3.32 µM | Potency [9] 935 nM | Potency [10] 2.64 µM | Potency [11] 1.32 µM | Potency [12] 4.18 µM | Potency [20] 1.48 µM | Potency [17] 2.35 µM | Potency [13] 2.35 µM

CC(C)(O)C=CC(=O)[C@](C)(O)[C@H]1[C@H](O)C[C@]2(C)[C@@H]3CC=C4[C@@H](C=C(O)C(=O)C4(C)C)[C@]3(C)C(=O)C[C@@]12C
active: Potency [1] 0.0418 µM | Potency [2] 0.0662 µM | Potency [4] 0.418 µM | Potency [5] 0.059 µM | Potency [19] 0.0083 µM | Potency [15] 0.105 µM | Potency [16] 0.0148 µM | Potency [6] 0.0148 µM | Potency [18] 0.0372 µM | Potency [7] 2.09 µM | Potency [10] 1.18 µM | Potency [11] 0.0418 µM | Potency [12] 0.0187 µM | Potency [20] 0.0148 µM | Potency [17] 0.0372 µM | Potency [13] 1.32 µM

Cc1ccccc1-n1c(Cn2ncc3c(N)ncnc32)nc2cccc(C)c2c1=O
active: Potency [1] 0.148 µM | Potency [2] 4.69 µM | Potency [4] 0.0372 µM | Potency [5] 0.372 µM | Potency [14] 0.332 µM | Potency [15] 0.418 µM | Potency [16] 0.0662 µM | Potency [6] 0.235 µM | Potency [9] 23.5 nM | Potency [11] 0.148 µM | Potency [12] 0.132 µM
inactive: Potency [18] | Potency [13]

NC1CC1c1ccccc1 (stereo not drawn)
inactive: Potency [1] | Potency [2] | Potency [3] | Potency [4] | Potency [5] | Potency [6] | Potency [7] | Potency [8] | Potency [10] | Potency [11] | Potency [12] | Potency [17]

CN1CCN(c2ccc([N+](=O)[O-])c3no[n+]([O-])c23)CC1
active: Potency [1] 16.6 µM | Potency [2] 9.35 µM | Potency [3] 23.5 µM | Potency [4] 20.9 µM | Potency [5] 20.9 µM | Potency [19] 5.26 µM | Potency [15] 23.5 µM | Potency [6] 13.2 µM | Potency [18] 18.7 µM | Potency [7] 23.5 µM | Potency [9] 20900 nM | Potency [11] 16.6 µM | Potency [12] 8.33 µM | Potency [20] 8.33 µM | Potency [13] 20.9 µM
